ATXN2 expr inh = ATXN2 expression inhibition; HEK-293 ATXN2-luciferase reporter, luminescence, 24 h; Potency, µM (top dose mostly 57 µM), inactives show top-dose activity change, negative = inhibition, usual class: inhibitors; hit rate 0.72% among 360,000; AID 1745845; note: potency is the fitted concentration of half-maximal effect; % is set by controls: 0 for no effect and ±100 for the full control effect; nearly all actives have a fitted effect of over 55% in size
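qHTS (up to 57 uM final) was run with 24 h compound exposure of reporter cells at 37 °C. Each well was multiplexed: SteadyGlo luminescence measured ATXN2-luciferase expression after a fluorogenic Gly-Phe-AFC viability readout (25 uM final).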
TGFb inhibitor = blocks TGF-b signaling; Potency, µM (titrated, usually from 46.1 µM), for inactives: top-dose activity, negative = inhibition, most hits filed as inhibitors; hit rate 1.2% among 410,000; HepG2 CAGA-GFP TGF-b/SMAD3 reporter, GFP fluorescence, 18 h; TGF-beta stimulated, 500 pg/mL final; note: potency is the fitted concentration of half-maximal effect; % is set by controls: 0 for no effect and ±100 for the full control effect; nearly all actives have a fitted effect of over 65% in size
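Cell-based qHTS in HEPG2 carrying a CAGA-GFP Smad reporter; compounds added before 500 pg/mL final TGF-beta, 18 h incubation at 37 degrees C, GFP fluorescence quantified per cell by imaging cytometry.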
S2 tox = viability counter-screen for ATXN expression inhibitors. S2 cells (HEK-293 line with an ATXN2-luciferase reporter) viability, CellTiter-Fluor protease fluorescence, 24 h. Potency, µM (titrated, usually from 56.7 µM), actives largely listed as cytotoxic. hit rate 0.49% among 400,000. AID 651635; note: potency is the fitted concentration of half-maximal effect; nearly all actives have a fitted effect of over 40% in size
D3 antag = antagonists of human D3 dopamine receptor; D3R cells, DiscoveRx beta-arrestin luminescence, antagonist mode; hits give low values; AID 652054; hit rate 2.5% among 360,000; max response, negative = inhibition, %; P35462; in the data active = max response below about -50%; inconclusive = no clear call, values can overlap the other calls; note: % is set by controls: 0 for no effect and ±100 for the full control effect
Target sequence (P35462 whole entry, looked up): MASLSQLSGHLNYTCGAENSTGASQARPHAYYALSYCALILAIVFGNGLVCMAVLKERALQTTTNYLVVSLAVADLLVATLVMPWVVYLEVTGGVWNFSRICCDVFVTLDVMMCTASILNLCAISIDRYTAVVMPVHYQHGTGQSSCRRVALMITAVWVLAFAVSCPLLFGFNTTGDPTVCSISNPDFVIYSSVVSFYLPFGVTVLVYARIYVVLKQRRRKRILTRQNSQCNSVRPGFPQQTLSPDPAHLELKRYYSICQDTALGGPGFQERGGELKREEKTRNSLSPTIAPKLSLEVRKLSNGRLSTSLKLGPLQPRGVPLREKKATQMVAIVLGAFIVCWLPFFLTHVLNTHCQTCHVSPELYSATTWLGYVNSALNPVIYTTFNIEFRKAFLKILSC
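Cells expressing the human receptor were seeded at 1500 cells/well, incubated overnight at 37 degrees C in 5% CO2, then exposed to library compounds with dopamine controls for 90 minutes at 37 degrees C before luminescent detection.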
DRD3 agonist = D3 dopamine receptor (human) agonism; P35462; D3R DiscoveRx beta-arrestin cells, luminescence, 90 min; max activation, %; hit rate 0.58% among 410,000; AID 652048; in the data active = max activation above about 30%; note: 0% is about no effect
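Cells at 1500/well, incubated overnight, then treated with pinned compounds (dopamine as control) for 90 min at 37 degrees C. DiscoveRx reagent added for 30 - 60 minutes at room temperature; luminescence read.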
HepG2 tox = kills HepG2 cells in TGF-b inhibitor counter-screen; HepG2 CAGA-GFP viability, ATP luminescence, 18 h; hit rate 0.76% among 410,000; Potency, µM (titrated, usually from 46.1 µM), inactives show top-dose activity change, negative = cytotoxicity, most hits filed as cytotoxic; AID 588856; note: potency is the fitted concentration of half-maximal effect
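CellTiter-Glo luminescence gave cytotoxicity after 18 hours at 37 degrees C. The cells were HepG2 CAGA-GFP in 1% FBS DMEM, stimulated with 500 pg/mL TGF-beta after compound addition. %Activity was normalised to no-cell wells (complete cell-killing) and DMSO (no toxicity), and curves were fitted and classified.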
An asterisk follows results filed as active; i = inactive; ? = inconclusive; · = not tested or not shown; ! = not active in a repeat; [ ] = dose if it differs, or a comment. A selection: hits, their analogues and other compounds. The true share with any hit is near 4.7%. Unless noted, calls come from the whole dose curve; as a rule, active = well fitted curve in the direction sought with a large enough effect; inconclusive = small, poorly fitted or top-dose-only effect, or another doubt; inactive = no such curve, though single readings can be large; an effect the other way counts as inactive or inconclusive.

SMILES | ATXN2 expr inh | TGFb inhibitor | S2 tox | D3 antag | DRD3 agonist | HepG2 tox
COc1ccc(N2CCN(C(=O)CS(=O)Cc3nc(-c4ccc(OC)c(OC)c4)oc3C)CC2)cc1 (centres undefined) | -11.6% | -0.3% | i | -1.5 | 1.9 | -4.0%
Cc1ccccc1C(=O)NC(C)c1nnc2n1CCN(Cc1ccccc1F)CC2 (centres undefined) | · | · | i | · | · | ·
COc1cccc(C(=O)C(C#N)=C(SC)SC)c1 | · | ? | · | ? | 2.1 | 10µM*
CCc1ccc(OCc2ccc(C(=O)NCc3ccccn3)o2)cc1 | 31.1% | 2.1% | i | -70.3* | -5.5 | -9.5%
C=C1C=C(C(F)F)n2ncc(C(=O)NCc3ccccc3)c2N1 | · | 20.2% | · | · | · | -3.5%
CNCc1ccccc1Sc1cc(O)ccc1O | ? | ? | ? | -55.0* | -21.9 | 0.2%
Nc1cc(N)nc(SCC(=O)Nc2ccc3c(c2)OCO3)n1 | -5.5% | -1.4% | i | -1.6 | 14.7 | -26.7%
O=C(CSc1n[nH]c(=O)n1C1CC1)Nc1cc(Cl)ccc1Oc1ccccc1 | -28.5% | -13.4% | i | -17.8 | 31.8* | -25.8%
COc1cc(C(=O)NC2CCCCC2)ccc1OC1CCN(C(C)=O)CC1 | 4.8% | -0.4% | i | -4.2 | 3.0 | -0.2%
CC[C@@H]1C(=O)N(C)c2cnc(Nc3ccc(C(=O)NC4CCN(C)CC4)cc3OC)nc2N1C1CCCC1 | -6.1% | · | · | · | · | ·
O=C(CSc1n[nH]c(-c2ccccc2)n1)Nc1ncccn1 | -8.3%[11.3 µM] | -16.3% | i | 13.3 | 5.2 | 4.6%
CCOc1ccc(NS(=O)(=O)c2ccc3[nH]cc(C(=O)N4CCCC4)c(=O)c3c2)cc1 | 8.7% | -1.4% | i | · | -2.1 | -5.2%
COCCn1c(-c2ccc(OC)cc2)cnc1SCC(=O)Nc1cc(C)on1 | -16.3% | 0.0% | i | -70.3* | -8.1 | -7.4%
Cn1cnc([N+](=O)[O-])c1S(=O)(=O)Oc1cccc2ccccc12 | ? | ? | 15.8µM* | -96.6* | -35.0 | -83.3%
O/C(=C\c1nc2ccccc2nc1/C=C(\O)c1ccccc1)c1ccccc1 | 26.8% | -7.3% | i | -66.9* | -5.0 | -14.7%
CCCCCCc1cc2cc(-c3nnc(-c4ccccc4OC)o3)c(=O)oc2cc1O | ? | 13.9% | i | 71.9 | 36.8* | -101.8%
c1cc2ccc3ccc(CN4CCOCC4)c4ccc(c1)c2c34 | 26.0% | -7.8% | i | ? | -31.9 | -4.0%
COc1cc(-c2nnc(COC(=O)c3nn(CC(C)C)c(=O)c4ccccc34)o2)cc(OC)c1OC | 7.1% | 7.1% | i | 43.4 | 55.6* | 3.7%
c1ccc2c(c1)OCC(c1nnc3sc(-c4cnccn4)nn13)O2 (centres undefined) | 4.5% | -8.9% | i | 20.7 | 30.3* | -13.9%
CCc1ccc(C=O)cc1 | · | -2.4% | · | · | · | -4.0%
COc1cc(CNC2CCCC2)cc(Cl)c1OCc1ccccc1F | 20µM* | ? | · | -6.7 | -4.8 | 11.2µM*
Cc1noc(C)c1COc1ccc(C(=O)Nc2ccccn2)cc1 | 12.5% | 0.7% | i | -10.9 | 3.7 | 0.3%
C(=C\c1ccccc1)/CN1CCN(C(c2cccc3ccccc23)c2nnnn2C2CCCC2)CC1 (centres undefined) | -17.7% | ? | ? | -99.2* | -12.6 | -11.8%
O=C(O)c1ccccc1-c1c2cc(I)c(=O)c(I)c-2oc2c(I)c(O)c(I)cc12 | -23.8% | 30.8% | 4.47µM* | -61.7* | -28.7 | -13.2%
O=S(=O)(CCNCc1ccccc1)NC1CCCCC1 | 3.1% | -6.0% | i | -50.1* | -40.7 | -0.9%
SMILES | ATXN2 expr inh | TGFb inhibitor | S2 tox | D3 antag | DRD3 agonist | HepG2 tox
O=C(Nc1cccc(Nc2ccccc2)c1)c1cnn2c1NC(=C1CC1)C=C2C(F)F | · | 9.6% | · | · | · | -12.8%
O=C(NCc1cccnc1)/C(=C\c1ccc(-c2ccc(Cl)c(Cl)c2)o1)S(=O)(=O)c1ccccc1 | 12.6µM* | 4.47µM* | · | -28.2 | -36.3 | -103.2%
CN1CCN(c2ccc(NC(=O)c3ccc(C#N)cc3F)cc2Cl)CC1 | 4.2% | -1.7% | i | -56.9* | -5.5 | -16.1%
O=C1C2C3C=CC(CO)(O3)C2C(=O)N1c1ccccc1-c1ccccc1 (centres undefined) | ? | 12.6µM* | ? | ? | -16.0 | 12.6µM*
CCOc1ccc(NC(=O)NCCN2CCN(c3ccccc3F)CC2)cc1 | 1.1% | -13.3% | i | -69.2* | 8.0 | -7.0%
COc1ccc(NC(=O)c2nnn(CC(=O)Nc3cccc(C)c3C)c2N)c(OC)c1 | · | · | · | · | -1.2 | -6.2%
CN(Cc1ccccc1)C(=O)c1ncn(Cc2ccccc2)c1C(=O)N(C)Cc1ccccc1 | -0.7% | -5.0% | i | 46.9 | 45.1* | -13.5%
Cc1ccc(C(=O)Nc2cccc(C(F)(F)F)c2)cc1Nc1ccccn1 | ? | -0.6% | 31.6µM* | 7.0 | -20.9 | -2.2%
COc1ccccc1-c1cc(C(F)(F)F)nc(S(=O)(=O)CCCC(=O)Nc2ccc(F)c(Cl)c2)n1 | 1.4% | 0.3% | i | · | -13.0 | -4.2%
OC1CCCN(Cc2ccc3ccc4cccc5ccc2c3c45)C1 (centres undefined) | ? | 20µM* | ? | ? | -16.4 | -60.0%
COCc1c(C(=O)N2CCN(c3ccccc3O)CC2)cnn1-c1nccc(-c2cccs2)n1 | · | · | i | · | · | ·
CCNC(=S)NCCN1CCOCC1 | -3.0% | -8.1% | i | -4.3 | -3.1 | 0.8%
O=[N+]([O-])c1ccc(Sc2nnnn2-c2ccccc2)nc1 | ? | 15.8µM* | ? | ? | 5.4 | -93.7%
S=C(Nc1ccccc1)Nc1nc2ccccc2n1CCOc1ccccc1 | ? | 4.8% | i | 19.8 | 25.9 | -44.9%
OC(CN1CCCCC1)c1cc(-c2ccccc2)on1 (centres undefined) | · | · | i | · | -3.2 | ·
Cc1ccc(NC(=O)CN2C(=O)NC(Cc3c[nH]c4ccccc34)C2=O)cc1S(=O)(=O)N1CCCCC1 (centres undefined) | -24.1% | 10µM* | ? | 4.2 | 0.5 | -7.0%
CCc1nn(CC(=O)NCc2ccc(C)cc2)c(=O)c2cc3occc3n12 | -3.3% | ? | i | · | -17.5 | 4.6%
